The panel holds about 83,000 compounds, 20% with a hit somewhere; the sample as a whole holds those more often.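 Percent growth is the endpoint: 0 to 100 indicates growth inhibition (40 means 60% inhibition), 0 means no net growth, and negative values indicate cell death.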 Unmarked numbers belong to inactive results. Active and inactive are the calls of the source. Rule for the calls: active = growth percent below 10; inactive = the rest.

The subject of the assay is MDA-MB-468 breast. Kind of assay: NCI-60 one-dose screen, 48 h (100 = growth as untreated, 0 = no growth, -100 = all killed). The conditions noted are these: 10 µM unless noted.
As to `CCN1C(=O)N(CC)C2C1NN=C1SC(c3ccccc3)=CC(=O)N12` (stereo not given), the growth is 5.17% (active).

`CC1(C)N=C(N)N=C(N)N1c1cc(Cl)ccc1Cl`: the growth is 53.5%.

`Cc1ccc(S(=O)(=O)NCCNc2nccc(-c3c(-c4cccc(N)c4)nc4sccn34)n2)cc1`: the growth was 63.2%.

As to `C=C(CN1CC=CCC1)[C@@H]1CC[C@]2(C(=O)OC)CC[C@]3(C)[C@H](CC[C@@H]4[C@@]5(C)CC[C@H](OC(C)=O)C(C)(C)[C@@H]5CC[C@]43C)[C@@H]12`, the growth was 55.6%.

With `COc1ccccc1N=Nc1c(O)ccc2cc(S(=O)(=O)O)ccc12`, the growth is 111%.

For the origin of these results see PubChem BioAssay (NCI).
